Test results published in PubChem BioAssay AID463173 (ICCB-Longwood Screening Facility, Harvard Medical School, 2010).
In all, about 52,000 compounds went through this assay and about 4,300 (8.3%) were called active. Cut-off read from the data, not from the text of the source: active = survival mostly below about 52% (no sharp cut-off); inactive = mostly above about 56%. Many of the other results were omitted from the sample, so actives are more common in it than they were.

System: DeltatarO mutant
Assay: S. aureus survival, RN4220 and DeltatarO strains – OD600, teichoic acid synthesis inhibitors, primary screen (AID 463173)
Conditions: S. aureus RN4220 wild type/DeltatarO growth, OD600, 18 h, stronger effect = lower value, screened at 18.75 µg/mL (by protocol)

Structure (SMILES)	survival
Cc1cc(=O)n(Cc2ccccc2)c(=O)n1Cc1ccccc1	89% (inactive)
C=Cc1ccc(Cn2c(C(=O)O)c(CNCc3ccccc3)c3ccc(C)cc32)cc1	120% (inactive)
COc1cc(NC(=O)CSc2nc3ncccc3o2)cc(OC)c1	64% (inactive)
CC1CCN(S(=O)(=O)c2csc(C(N)=O)c2)CC1	85% (inactive)
CCS(=O)(=O)N1CC(=O)N(c2ccc(C)c(C)c2)C(C)(C(=O)NC2CCCCC2)C1 (centres undefined)	87% (inactive)
Cc1ccc(C(=O)N/C(=C/c2ccccc2)C(=O)NCc2ccco2)cc1	95% (inactive)
Cc1ccc(Cl)cc1NC(=O)c1sc2nc(C)c(C)c(C)c2c1N	75% (inactive)
CC(=O)c1ccc(NS(=O)(=O)c2ccc(Br)s2)cc1	47% (active)
CC(=O)N1CCc2cc(Br)cc(S(=O)(=O)CCC(=O)Nc3ccc(C)cc3Cl)c21	47% (active)
COc1ccc(OC)c(-c2noc(N3CCN(c4cccc(C(F)(F)F)c4)CC3)n2)c1	124% (inactive)
O=C1CC(N2CCC(c3nc4ccccc4[nH]3)CC2)C(=O)N1 (centres undefined)	84% (inactive)
Cc1ccc(NC(=O)c2c(NC(=O)c3ccccc3)sc3c2CCC3)cc1	76% (inactive)
Cc1ccccc1C(=O)Nc1nnc(S(=O)(=O)N(C)c2ccc(Cl)cc2)s1	30% (active)
Cc1c(Cl)cccc1Nc1nn2c(=O)c3ccc(C(=O)N(C)Cc4ccccc4)cc3nc2s1	81% (inactive)
CC(=O)c1ccc(NC(=O)c2cc3c([nH]c2=O)CC(c2ccccc2)CC3=O)cc1 (centres undefined)	63% (inactive)
CCS(=O)(=O)Nc1cc(-c2cn3ccc(C)cc3n2)ccc1C	60% (inactive)
C[N+](C)(C)CCNC(=O)c1ccc(/C=N/O)nc1	81% (inactive)
COc1cccc(NC(=O)Cn2cnc3c(nc4n3CCCCC4)c2=O)c1	76% (inactive)
Fc1ccc(CNc2nc(-c3ccccc3)cc(C(F)(F)F)n2)cc1	4% (active)
Cc1c(C(=O)OCCOc2ccccc2)[nH]c2c1C(=O)CC(c1ccccc1Cl)C2 (centres undefined)	80% (inactive)
COc1ccc(C(=O)Oc2c(Sc3ccccc3)c(C)nn2-c2ccccc2)c(OC)c1	114% (inactive)
COc1ccccc1CNC(=O)CCc1c(C)nn(-c2ccc(N3CCOCC3)nn2)c1C	80% (inactive)
O=C(CSc1nc2ncccc2o1)Nc1cccc(C(F)(F)F)c1	-1% (active)
COC(=O)c1cccc(NC(=O)C2CCN(S(=O)(=O)Cc3ccccc3)CC2)c1C	77% (inactive)
